# In PubChem BioAssay AID652054 (National Center for Advancing Translational Sciences (NCATS), 2013):
# Among all 360,000 compounds or so, about 9,100 (2.5%) were called active. Inconclusive results (about 4%) are left out. The full list was thinned out, with actives kept by preference. A number with no mark means an inactive call. Rule as the data show it: active = max response below about -50%; inconclusive = no clear call, values can overlap the other calls; inactive = above that.
# Target: D(3) dopamine receptor (Homo sapiens) (UniProt P35462)
# Test: qHTS of D3 Dopamine Receptor Antagonist: qHTS
# Settings: D3R cells, DiscoveRx beta-arrestin luminescence, antagonist mode; hits give low values
# Method in brief: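 Cells expressing the human receptor were seeded at 1500 cells/well, incubated overnight at 37 degrees C in 5% CO2, then exposed to library compounds with dopamine controls for 90 minutes at 37 degrees C before luminescent detection.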
# % is scaled to controls: 0 for no effect and ±100 for the full control effect.
# D(3) dopamine receptor (Homo sapiens), sequence (P35462 whole entry, looked up): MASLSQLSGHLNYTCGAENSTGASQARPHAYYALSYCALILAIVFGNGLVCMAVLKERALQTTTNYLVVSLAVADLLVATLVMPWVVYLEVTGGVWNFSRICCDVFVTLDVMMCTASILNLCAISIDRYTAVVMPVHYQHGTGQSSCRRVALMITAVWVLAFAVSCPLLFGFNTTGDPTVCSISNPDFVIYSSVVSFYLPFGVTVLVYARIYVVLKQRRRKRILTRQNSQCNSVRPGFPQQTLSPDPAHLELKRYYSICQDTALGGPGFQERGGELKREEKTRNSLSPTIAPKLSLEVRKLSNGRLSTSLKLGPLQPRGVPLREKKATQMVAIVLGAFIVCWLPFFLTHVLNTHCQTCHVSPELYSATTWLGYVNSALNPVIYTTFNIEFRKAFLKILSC
row,SMILES,"max response, negative = inhibition"
1,COc1ccc(C(=NN)c2ccc(OC)cc2)cc1,-10.2%
2,CC(=O)c1cccc(-c2cnc3c(NC=O)cc(-c4ccccc4Oc4ccccc4)cn23)c1,31%
3,COc1ccc(-c2csc(C(O)c3cccc(Cl)c3)n2)cn1 (stereo not given),-24%
4,CCCCC(O)C1=C[N+](=O)CC=C1 (stereo not given),7.65%
5,CCCCN1C(=O)C(CC(=O)NCc2cccs2)CC(C(=O)N2CCCCCC2)=C1C (stereo not given),0%
6,O=C(NN=Cc1ccccc1)c1ccccc1,-25.4%
7,CN(C)CCN1CCN(c2cc(-c3cccc(Cl)c3)nc3ccnn23)CC1,-22%
8,O=C(c1cc2ccccc2o1)N1CCN(Cc2ccccc2)CC1,-77.4% (active)
9,CC(CCc1ccccc1)NC(=O)c1ccc(Br)o1 (stereo not given),-10.2%
10,O=C1NC[C@H](CCCCN2C[C@H](Cc3ccccc3)N(Cc3ccccc3)C(=O)C2=O)N(CCc2ccc(O)cc2)C1=O,2.36%
11,O=C(CCn1c(=O)[nH]c2ccccc2c1=O)NCCCN1CCN(c2cccc(Cl)c2)CC1,-71.4% (active)
12,COc1ccc(N2CCN(C(=O)c3cccs3)CC2)cc1,-4.36%
13,CCCN(CCC)CCNC(=O)c1cc2c(C)nc3ccccc3c2o1,-52.4% (active)
14,O=C(NCc1cccnc1)c1ccc2nc([C@@H]3O[C@H](CO)[C@H](O)[C@H](O)[C@H]3O)[nH]c2c1,40.4%
15,Cc1cccc(C(=O)OCC(=O)Nc2sccc2C(N)=O)c1C,12.4%
16,O=C(Cc1ccccc1)N/N=C/c1ccc(Cl)cc1Cl,-15.7%
17,COCCNc1nc(Nc2ccccc2Cl)c2sc(-c3ccccc3)cc2n1,14.1%
18,O=C(c1ccc(Cl)cc1)c1ccc(OCC(O)CN2CCCCC2)cc1 (stereo not given),-2.74%
19,COc1ccccc1-c1cc(NC(C)=O)c2ncc(-c3ccc(F)cc3)n2c1,0%
20,CCc1cccc(CC)c1N1C(=O)CC(Sc2ccccc2N)C1=O (stereo not given),-0.919%
21,C[C@H]1CN([C@@H](C)CO)C(=O)CCCn2cc(nn2)CO[C@@H]1CN(C)S(=O)(=O)c1ccccc1C#N,-12.5%
22,Cc1c(C(=O)OC(C)C)sc(NC(=O)c2cccnc2)c1C#N,-61.4% (active)

row,SMILES,"max response, negative = inhibition"
1,CC1(C(=O)NS(=O)(=O)c2ccccc2)CCN1C(=O)c1ccccc1 (stereo not given),10.2%
2,COc1ccccc1/C=C/CN1CCC(CO)(Cc2ccccc2)CC1,-76.1% (active)
3,CCCCC[C@H](C)N1C[C@@H](COCc2ccccc2)Oc2cc(N3CC[C@@H](N(C)C)C3)ccc2S1(=O)=O,18.9%
4,CCCNC(=O)C1(C)CCN1C(=O)C1(c2ccccc2)CC1 (stereo not given),-7.67%
5,N/C(=N\OC(=O)Nc1ccccc1)c1ccno1,-63.2% (active)
6,CC1(C(=O)NS(=O)(=O)c2cccs2)CCN1C(=O)Cc1ccc(-c2ccccc2)cc1 (stereo not given),15.7%
7,CCCCN(C=O)c1c(CC)nc2c(OCCC3CCCCC3)cccn12,-10.7%
8,CC1(Cc2cccc(C#N)c2)C(=O)Nc2ccc(-c3cccc(C(F)(F)F)c3)cc21 (stereo not given),19.7%
9,CCOC1=C2[C@H]([C@H]3C(=O)N(c4ccccc4)C(=O)[C@H]3C1)[C@@H](c1ccccc1)N(S(=O)(=O)c1ccc(C)cc1)[C@H]2c1ccccc1,0.0406%
10,CC1(Oc2ccc(Cl)cc2)CCN(Cc2csc3ccccc23)C1 (stereo not given),-85.5% (active)
11,O=C(Nc1ccc(F)cc1)Nc1nnc([C@H]2C[C@H](O)[C@@H](CO)O2)s1,16.1%
12,O=C(Nc1ccc(C(=O)O)cc1)/C(=C/c1ccc([N+](=O)[O-])cc1)NC(=O)c1ccccc1,-12.4%
13,COC(=O)C1=C(C)N(C)C(=O)NC1c1ccc([N+](=O)[O-])o1 (stereo not given),-10.8%
14,CCN(CC)C(=O)C(C)N1c2cccc3cccc(c23)S1(=O)=O (stereo not given),-22.2%
15,CN(Cc1nc2ccccc2s1)C(=O)c1ccc(F)cc1,-18.6%
16,CC(C)c1cc(Cn2c3ccccc3c(=O)n2C(C)Cn2cc(C3CC3)nn2)on1 (stereo not given),0.832%
17,COc1cccc(C(O)c2ncc(-c3ccc4ccccc4c3)[nH]2)c1 (stereo not given),38.7%
18,O=C(COC(=O)c1ccc(F)cc1)NCC1COc2ccccc2O1 (stereo not given),-19.4%
19,CC1(C(=O)Nc2cccc(Oc3ccccc3)c2)CCN1Cc1ccccc1Cl (stereo not given),11.7%
20,COC(=O)c1ccccc1N=NNc1ccc([N+](=O)[O-])cc1,8.12%
21,N#Cc1ccc(C(=O)Nc2nc(-c3cccs3)c(C(=O)C(F)(F)F)s2)cc1,-58.8% (active)
22,CC1(C(=O)NCc2ccc3c(c2)OCO3)CCN1C(=O)Cc1cccc2ccccc12 (stereo not given),-2.93%

row,SMILES,"max response, negative = inhibition"
1,CC(C)CC1C(=O)N(Cc2cn(CC3CCCCC3)nn2)CCS(=O)(=O)N1Cc1ccc(-c2ccc(Cl)cc2)cc1 (stereo not given),-20.8%
2,CC(=O)c1cccc(-c2cnc3c(NC=O)cc(-c4cccc(C(=O)N(C)C)c4)cn23)c1,39.2%
3,Cc1ccccc1S(=O)(=O)NC(=O)C1(C)CCN1C(=O)C1(c2ccc(Cl)cc2)CC1 (stereo not given),4.07%
4,CCC(c1nc2ccccc2[nH]1)n1c(=O)c(-c2cccs2)nc2ccccc21 (stereo not given),-19.2%
5,Cc1ccc(N=Cc2c(O)n(-c3nccs3)c(=O)c3ccccc23)c(C)c1,7.33%
6,C=CCC[C@@H](CCCCC)OC(=O)/C=C/[C@@H](O)[C@H](O)C[C@H](O)CC=C,5.67%
7,CN(C)C(=O)c1cccn(Cc2cccc(C(F)(F)F)c2)c1=O,22.1%
8,O=C(Nc1ccc(F)cc1F)N1CCCN(CCOc2ccccc2)CC1,-70.2% (active)
9,Fc1ccc(N2CCN(Cc3cnc(Oc4ccc(Br)cc4)s3)CC2)cc1,-67.9% (active)
10,COCCCNc1nc2ccccc2nc1NS(=O)(=O)c1ccc(F)cc1,0.291%
11,CC1(C(=O)NS(=O)(=O)Cc2cccc(Cl)c2)CCN1C(=O)Cc1ccccc1 (stereo not given),-2.25%
12,CCOc1ccccc1OCCCNCc1ccccc1,-58.9% (active)
13,CC(C)C[C@H]1CNC(=O)C(=O)N1C[C@@H]1CCCN1C[C@H](Cc1ccccc1)N1C[C@H](CC(C)C)N(CC2CCCCCC2)C(=O)C1=O,-0.867%
14,COc1ccc(N2c3ccccc3CN(Cc3ccccc3)[C@@H](C)[C@H]2Cc2ccc(-c3ccccc3)cc2)cc1,9.42%
15,O=C(CSc1ncn[nH]1)NCc1ccc2c(c1)OCO2,5.23%
16,Cc1nnc(SCC(=O)NNC(=O)c2ccc(Cl)cc2)n1CC1CCCO1 (stereo not given),-18.7%
17,CCc1ccc(-c2nnn(Cc3nc4ccccc4s3)n2)cc1,12.9%
18,COC(=O)C[C@@H]1C=C[C@@H](NC(=O)c2ccc3c(c2)OCO3)[C@@H](CO)O1,-7.72%
19,COc1ccccc1CN1CCN(C(c2ccccc2)c2ccccc2)CC1,-95.1% (active)
20,COCCNc1nc(NCc2ccc(NC(C)=O)cc2)c2sccc2n1,23.6%
21,COc1ccc(CN2C(=O)C(CC(=O)NC3CCCCC3)CC(C(=O)N3CCOCC3)=C2C)cc1 (stereo not given),-7.02%
22,COc1ccc(-c2csc(Nc3cccc(C)n3)n2)cc1OC,42.5%

row,SMILES,"max response, negative = inhibition"
1,COC(=O)c1ccc(-n2cnc3ccccc32)nc1,3.06%
2,O=C(C1CC(=O)N(C2CCCC2)C1)N1CCN(c2cccc(C(F)(F)F)c2)CC1 (stereo not given),-17.8%
3,CCOc1cc(/C=N/NC(=O)c2c(C)nc3ccc(Cl)cn23)ccc1O,-5.49%
4,CC(=O)Nc1ccc(NC(=O)COc2ccccc2C(=O)Nc2cccc(Cl)c2Cl)cc1,-0.418%
5,CCOCCCNCc1cc(Br)ccc1OCC,4.27%
6,Cc1cccc(S(=O)(=O)N(C)C[C@H]2OCc3cnnn3CCCC(=O)N([C@@H](C)CO)C[C@H]2C)c1,19.6%
7,Cc1ccc(NC(=O)[C@H](Cc2ccccc2)NC(=O)CC[C@H]2O[C@@H](n3ccc(=O)[nH]c3=O)[C@H](O)[C@@H]2O)cc1C,-15.6%
8,O=C(NCCNc1ccc([N+](=O)[O-])cc1)c1cccc2c(Br)cccc12,-58.2% (active)
9,CCCCC/C=C/C1=CC(=O)C[C@H](c2ccc(Cl)cc2)C1,8.93%
10,OC[C@H]1O[C@@H](c2nc(-c3nc(-c4ccc(F)cc4)no3)cs2)[C@H](O)[C@@H](O)[C@H]1O,0%
11,COc1ccc(-c2ccc(CN3C(CC(C)C)C(=O)N(Cc4cn(CC5CCCCC5)nn4)CCS3(=O)=O)cc2)cn1 (stereo not given),0.993%
12,COc1ccc(C(O)c2nc(-c3ccc(OC)nc3)cs2)cc1 (stereo not given),-0.57%
13,O=C1Nc2ccc([N+](=O)[O-])cc2C1=Nc1cccc(CO)c1,-77.4% (active)
14,CCC(=O)c1ccc(OCC(O)CN2C(=O)NC(C)(C)C2=O)cc1 (stereo not given),0%
15,S=C(NN=Cc1ccccn1)Nc1ccccn1,-27%
16,CCC(CC)C(=O)N1CC(=O)Nc2ccc(Br)cc2C1c1ccccc1 (stereo not given),4.84%
17,CCOc1ccc(/C=C2\SC(=S)N(NC(=O)c3ccncc3)C2=O)cc1OC,-13.1%
18,O=C(NCc1cccs1)c1ccc(Br)o1,11.4%
19,Cc1[nH]c2ccc(C(=O)N3CCN(C)CC3)cc2c1C,-72.7% (active)
